PubChem BioAssay (Tox21)
Records with an inconclusive call do not appear. Calls of active or inactive are those of the source. Calls follow the shape of the full dose curve. Non-standard residues stand in square brackets, D forms with d. Residues, ends and D or L forms follow the SMILES beside them. pGlu = O=C1CC[C@@H](C(=O)O)N1; Thz = O=C(O)[C@@H]1CSCN1

test: qHTS assay to identify small molecule antagonists of the estrogen receptor alpha (ER-alpha) signaling pathway using the BG1 cell line (AID 743080); settings: BG1Luc4E2 ERE-luciferase antagonist mode, luminescence; series mostly up to 70.3 µM; activity change, negative = inhibition: at the top concentration;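 also: BG1 cells stimulated with 17beta-estradiol alongside compound; nearly all actives have a fitted effect of over 25% in size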
Description: National Center for Advancing Translational Sciences [NCATS]
NIH Chemical Genomics Center [NCGC]
U.S. Environmental Protection Agency [EPA]
National Institutes of Environmental Health Sciences [NIEHS]
National Toxicology Program [NTP]
U.S. Food and Drug Administration [FDA]
Estrogen receptor (ER), a nuclear hormone receptor, plays an important role in development, metabolic homeostasis and reproduction. Endocrine disrupting chemicals (EDCs) and their interactions with steroid hormone receptors like ER causes disruption of normal endocrine function. Therefore, it is important to understand the effect of environmental chemicals on the ER signaling pathway. To identify ER antagonists, BG1-Luc-4E2 cell line (provided by Dr. Michael Denison from University of California) has been used to screen the Tox21 10K compound library. BG1Luc4E2 cell line endogenously expresses full-length ER-alpha and is stably transfected with a plasmid containing four estrogen responsive elements (ERE) upstream of a luciferase reporter gene.
Tox21 Assay Protocol Summary:
BG1-Luc-4E2 cells were cultured in phenol red free assay medium containing 10% charcoal stripped FBS for 5 days before the assay was performed. The cells were dispensed at 4,000 cells/4 uL of assay medium per well into white wall/solid-bottom 1536-well plates using a Multidrop Combi (ThermoFisher Scientific, Waltham, MA) dispenser. The assay plates were incubated at a 37C and 5% CO2 for 24 h, and then 23 nL of compounds dissolved in DMSO, positive controls or DMSO only was transferred to the assay plate using a Pintool station (Kalypsys, San Diego, CA), followed by addition of 1 uL of 17beta-estradiol in assay medium using a Flying Reagent Dispenser (Aurora Discovery, San Diego, CA). After the plates were incubated at 37 C and 5% CO2 for 21.5 h, 1 uL of CellTiter-Fluor reagent (Promega, Madison, WI) of measuring cytotoxicity was added using Flying Reagent Dispenser (FRD) to each well. The assay plates were incubated at 37 C and 5% CO2 for additional 30 min and the fluorescence intensity was quantified by a ViewLux plate reader (PerkinElmer, Shelton, CT). For measuring luciferase reporter gene activity, 4 uL of ONE-Glo reagent (Promega) was added to each plate using an FRD and luminescence was quantified by a ViewLux plate reader after 30 min incubation at room temperature.
% is scaled to controls: 0 for no effect and ±100 for the full control effect; potency is read from the fitted curve at half-maximal effect.

Compound | activity change, negative = inhibition | Potency
CC[C@H](C)[C@@H]1NC(=O)[C@H](Cc2ccc(O)cc2)NC(=O)[C@@H](N)CSSC[C@@H](C(=O)N2CCC[C@H]2C(=O)N[C@@H](CC(C)C)C(=O)NCC(N)=O)NC(=O)[C@H](CC(N)=O)NC(=O)[C@H](CCC(N)=O)NC1=O | 1.45% (inactive) | –
CC#CCC(C)[C@H](O)/C=C/[C@@H]1[C@H]2C/C(=C/CCCC(=O)O)C[C@H]2C[C@H]1O (stereo not given in full) | 32.1% (inactive) | –
C[C@@H]1C/C=C/C=C/C=C/C=C/[C@H](O[C@@H]2O[C@H](C)[C@@H](O)[C@H](N)[C@@H]2O)C[C@@H]2O[C@](O)(C[C@@H](O)C[C@H]3O[C@@H]3/C=C/C(=O)O1)C[C@H](O)[C@H]2C(=O)O | -3.13% (inactive) | –
C#CCOc1ccc2c(C)cc(=O)oc2c1 | 22.8% (inactive) | –
CCCCc1cc2c(=O)c(C(=O)OC)c[nH]c2cc1OCc1ccccc1 | -0.917% (inactive) | –
O=C(OCCO)c1ccccc1O | 0.621% (inactive) | –
C[C@H](/C=C/[C@H](C)C(C)(C)O)[C@H]1CC[C@H]2/C(=C/C=C3C[C@@H](O)C[C@H](O)C3)CCC[C@]12C | – | 29.8 µM (active)
COc1ccc(C2(C#N)CCC(C(=O)O)CC2)cc1OC1CCCC1 (stereo not given) | 6.65% (inactive) | –
CC(C)CCCC(C)NC(C)C (stereo not given) | 4.18% (inactive) | –
CCc1ccc2c(c1)N(CC(C)CN(C)C)c1ccccc1S2 (stereo not given) | 3.9% (inactive) | –
C=C1c2c(Cl)ccc(O)c2C(O)=C2C(=O)[C@]3(O)C(O)=C(C(N)=O)C(=O)[C@@H](N(C)C)[C@@H]3[C@@H](O)[C@H]12 | 1.5% [at 32.5 µM] (inactive) | –
CN1CC(O)c2cc(N=NC(N)=O)c(O)cc21 (stereo not given) | 12.5% (inactive) | –
CC1C(=O)CC2C3(C)CCC2(C(C)C(=O)O)C(=O)C13 (stereo not given) | 0.0666% (inactive) | –
CC(C)(CO)[C@@H](O)C(=O)NCCCC(=O)O | 3.24% (inactive) | –
CC(C)(C)c1ccc(CN2CCN(C(c3ccccc3)c3ccc(Cl)cc3)CC2)cc1 (stereo not given) | -25.6% (inactive) | –
Cc1cc(C)c(NC(=O)C[C@H](CC(=O)O)c2cccc3ccccc23)c(C(=O)N2CCC3(CCCC3)CC2)c1 | -9.31% (inactive) | –
CC[C@H](CC[C@@H](C)[C@H]1CC[C@H]2[C@@H]3CC=C4C[C@@H](O)CC[C@]4(C)[C@H]3CC[C@]12C)C(C)C | 1.19% (inactive) | –
O=C(Cc1cccs1)N[C@@H]1C(=O)N2C(C(=O)[O-])=C(C[n+]3ccccc3)CS[C@H]12 | 6.81% (inactive) | –
O=S(=O)(O)CCCS(=O)(=O)O | -2.1% (inactive) | –
C/C=C1\NC(=O)[C@H]2CSSCC/C=C/[C@H](CC(=O)N[C@H](C(C)C)C(=O)N2)OC(=O)C(C(C)C)NC1=O (stereo not given in full) | – | 0.0531 µM (active)

Compound | activity change, negative = inhibition | Potency
CC(C)=CCC/C(C)=C/C=C/C(C)=C/C=C/C(C)=C/C=C/C=C(C)/C=C/C=C(C)/C=C/C=C(\C)CCC=C(C)C | 17% (inactive) | –
CC1(C)S[C@@H]2[C@H](NC(=O)C(C(=O)Oc3ccc4c(c3)CCC4)c3ccccc3)C(=O)N2[C@H]1C(=O)O (stereo not given in full) | 0% (inactive) | –
O=C(O)c1ccc(NC(=O)[C@H](Cc2ccc(O)cc2)NC(=O)c2ccccc2)cc1 | 1.08% (inactive) | –
Cn1nnnc1SCC1=C(C(=O)O)N2C(=O)[C@@H](NC(=O)[C@H](OC=O)c3ccccc3)[C@H]2SC1 | 0.731% (inactive) | –
CCOC(=O)[C@H](CS)NCCN[C@@H](CS)C(=O)OCC | 0.809% (inactive) | –
CC(C)[C@H](N)C(=O)OCC(CO)OCn1cnc2c(=O)[nH]c(N)nc21 (stereo not given in full) | -4.29% (inactive) | –
CCCCCCCCCCCCOCCCN | 3.82% (inactive) | –
CC(=O)O[C@H]1CC[C@@]2(C)C(=CC[C@H]3[C@@H]4CC[C@H](C(C)=O)[C@@]4(C)CC[C@@H]32)C1 | 9.27% (inactive) | –
O=C(OC[C@H]1O[C@](O)(COC(=O)c2cccnc2)[C@@H](OC(=O)c2cccnc2)[C@@H]1OC(=O)c1cccnc1)c1cccnc1 | -11.3% (inactive) | –
COC(=O)C1=C(C)NC(C)=C(C(=O)O[C@H]2CCN(Cc3ccccc3)C2)[C@H]1c1cccc([N+](=O)[O-])c1 | 5.98% (inactive) | –
CCCCC(=O)N(Cc1ccc(-c2ccccc2-c2nn[nH]n2)cc1)[C@@H](C(=O)O)C(C)C | -7.63% (inactive) | –
CN1c2c(nc(N)[nH]c2=O)NCC1CNc1ccc(C(=O)NC(CCC(=O)O)C(=O)O)cc1 (stereo not given) | 0.57% (inactive) | –
FCOC(C(F)(F)F)C(F)(F)F | -0.351% (inactive) | –
CC1CC(OC(=O)C(O)c2ccccc2)CC(C)(C)C1 (stereo not given) | -4.88% (inactive) | –
CCCCCCCCCCCCCCCCCC[N+](C)(C)CCC[Si](OC)(OC)OC | -8.55% (inactive) | –
C=CCCCCCCCCC(=O)OC | -2.29% (inactive) | –
CCC(=O)c1ccc2c(c1)N(CCCN1CCN(CCO)CC1)c1ccccc1S2 | 1.13% (inactive) | –
COC(=O)[C@H]1[C@H]2C[C@@H]3c4[nH]c5ccccc5c4CCN3C[C@H]2C[C@@H](OC(=O)c2cc(OC)c(OC)c(OC)c2)[C@@H]1OC | – | 6.68 µM (active)
COC1=C(C(=O)O)N2C(=O)[C@@H](NC(=O)[C@H](N)C3=CCC=CC3)[C@H]2SC1 | 6.86% (inactive) | –
O=C1CC[C@@H](C(=O)N2CSC[C@H]2C(=O)O)N1 ([pGlu]-[Thz]-OH) | 2.15% (inactive) | –
